This passage reports activation results from PubChem BioAssay AID652126 (The Scripps Research Institute Molecular Screening Center, 2013).

Among all 370,000 compounds or so, about 3,700 (1%) were called active. The sample holds actives, similar compounds and a random draw of the others, so the mix is not that of the screen.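 The calls were made as follows: active = activation above the mean over all tested compounds plus 3 SD (cut at about 0.9% in these data); inactive = the rest.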

This experiment has as its system Nuclear hormone receptor DAF-12 (Strongyloides stercoralis). Description: ssDAF-12 driven luciferase reporter activation – cell-based, luminescence, HEK293, GRIP1 co-expression, lit1-tk-luc, primary screen (AID 652126).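 Also: 0% = DMSO-only wells and 100% = 3 µM delta7-dafachronic acid wells.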 Particulars: HEK293 ssDAF-12/GRIP1 lit1-tk-luc reporter, at 6.8 µM, hits give high values, % of 3 µM dafachronic acid response. On the technique in general: In a reporter assay the amount or activity of a reporter protein is the signal.
As to `CC1CCN(c2ccc(S(=O)(=O)Nc3cc(C(=O)O)cc(C(=O)O)c3)cc2[N+](=O)[O-])CC1`, the activation is -1.44% (inactive).
`O=C1CC[C@@H](COc2ccc3[nH]cc(-c4ccccc4)c3c2-c2ccccc2)N1`: the activation was -0.33% (inactive).
For the compound `NS(=O)(=O)c1ccccc1NC(=O)c1c(O)c2ccccc2[nH]c1=O`, the activation was 1.94% (active).
Turning to `FC(F)(F)c1cccc(NC(=S)OC2CCC23CCC(c2ccccc2)CC3)c1` (stereo not given), the activation is -0.81% (inactive).
Consider `CCOC(=O)CSc1nc(C)cc2c1C(=O)OC2`, for which the activation was 1.04% (active).
With `Cc1ccc(NC(=O)c2csc3c2CCCC3)cc1`, the activation was 1.46% (active).
For `O=C(Nc1cccc(Cl)c1)OC1CC2CC1[C@H]1CCCCN1[C@H]2Cc1ccccc1` (stereo not given in full), the activation was -1.06% (inactive).
Turning to `Nc1ccccc1/C=N\N=C/c1ccccc1N`, the activation is 1.95% (active).
On to `c1cncc(CNc2ccnc(-c3ccc4c(c3)OCO4)n2)c1`, for which the activation was -1.42% (inactive).
Regarding `O=C(CN1CCc2ccccc2C1)Nc1cccc(S(=O)(=O)N2CCOCC2)c1`, the activation was -0.91% (inactive).
Take `COC(=O)[C@]12C[C@H](CC(=O)NCc3cccs3)C(=O)N(CCc3ccc(OC)c(OC)c3)C1=C[C@H](C(C)C)O[C@@H]2C1CC1`: the activation was -0.56% (inactive).
The figure for `COC(=O)CC1CCc2cc(C)cc(C(CC(C)C)NC(=O)[C@H](CC(C)C)NC(=O)OCc3ccccc3)c2O1` (stereo not given in full) is -1.68% (inactive); for `O=C(NCc1ccc(Cl)cc1)C1CCCN(c2nc3ccccc3o2)C1` (stereo not given) it is -1.04% (inactive).
To `Cn1c(=O)c(C(=O)Nc2ncccn2)c(O)c2ccccc21` belongs 2.21% (active); to `CCOC(=O)C(=O)N(Cc1ccccc1)c1ccccc1C(=O)Nc1cc(OC)ccc1OC`, -1.83% (inactive); to `CCOC(=O)[C@]12CCCCC/C=C\1N(Cc1ccc(OC)cc1)C(=O)[C@H]2CC(=O)NCCCN1CCCC1=O`, -0.74% (inactive).
Regarding `O=C(Cn1cnc([N+](=O)[O-])n1)NCCc1ccccc1`, the activation was -1.02% (inactive).
For the compound `Nc1nc2c(Br)ccc(Br)c2cc1C(=O)NCCc1ccccc1`, the activation was -1.14% (inactive).
For `Clc1ccc(-c2cc(C3CCNCC3)[nH]n2)c(Cl)c1`, the activation is -1.62% (inactive).
Regarding `O=C(CCl)NC1CCCCN(Cc2cccc(C(F)(F)F)c2)C1=O` (stereo not given), the activation was -1.24% (inactive).
As to `CCc1ccc(NC(=O)N2CCc3ccccc3C2)cc1`, the activation is 1.53% (active).
To `CCOC(=O)c1ccccc1NC(=O)c1c(N)n(C)c(=O)[nH]c1=O` belongs -0.82% (inactive); to `c1csc(-c2nnc(SCc3nc4ccccc4[nH]3)o2)c1`, -0.86% (inactive); to `CCC(C)C(=O)Nc1cc([N+](=O)[O-])ccc1Cl` (stereo not given), -1.16% (inactive).
Consider `CCOc1ccc(NC(=O)c2ccc(CSc3nnnn3C)cc2)cc1`, for which the activation was -1.09% (inactive).
Take `CCC(C)(C)NC(=O)c1cc([N+](=O)[O-])ccc1N1CCCCC1`: the activation is -1.32% (inactive).
As to `COC(=O)c1ccc(-n2cnc3ccccc32)nc1`, the activation is -0.78% (inactive).
Turning to `CC/C(O)=C1\C(=O)CC(C)(C)CC1=NCCc1nc2ccccc2[nH]1`, the activation is -1.35% (inactive).
`COc1ccc2c(c1)CN1CN(CCc3ccccc3)S(=O)(=O)CC21` (stereo not given): the activation is -0.04% (inactive).
The figure for `O=C(C1CCN(C2CCN(Cc3cccc4c3OCO4)CC2)CC1)N1CCOCC1` is -0.29% (inactive); for `O=C(Nc1nnc(-c2ccccc2)o1)c1cccc(S(=O)(=O)N2CCOCC2)c1` it is -0.75% (inactive).
For the compound `COc1ccc(Br)cc1CN1CCN(C(=O)c2cccc(OC)c2OC)CC1`, the activation is -0.37% (inactive).
The figure for `CC(C)(C)OC(=O)NCCc1ccccc1/C=C/S(=O)(=O)NCc1ccc(F)cc1` is -0.76% (inactive).
The figure for `CCOC(=O)[C@]12CCCCC/C=C\1N(Cc1ccc(OC)cc1)C(=O)[C@H]2CC(=O)NCc1ccc(C)o1` is -1.69% (inactive).
On to `COc1cc(/C=C/C(=O)n2cnc3ccccc32)cc(OC)c1OC`, for which the activation was -2.15% (inactive).
To `CCOc1ccc(CCNC(=O)C2=C(C)C(=O)OC23CCC(C)CC3)cc1OCC` (stereo not given) belongs -0.29% (inactive); to `COc1ccc(CN2C/C(=C/c3ccccc3)N3C(=O)C[C@@H](c4ccccc4)N=C23)c(OC)c1`, -1.31% (inactive).
For the compound `CCOC(=O)CSc1ncc(-c2cccc(Cl)c2)cn1`, the activation is -1.41% (inactive).
With `COc1cncc(-c2cnc3sc(NCCc4ccccn4)nn23)c1`, the activation was -1.45% (inactive).
With `S=C1NC(c2ccccc2)=NCN1c1ccc(Br)cc1`, the activation was -0.91% (inactive).
Turning to `COc1ccc(-n2c(SCC(=O)OC(C)C)nnc2-c2ccccn2)cc1`, the activation is -1.58% (inactive).
Consider `Cc1ccc(-c2nnc(SCC(=O)N/N=C/c3cccs3)n2-c2ccc(C)cc2)cc1`, for which the activation was -0.75% (inactive).
For the compound `COC(=O)C12C=C3CC(c4ccccc4)=C3C(=O)N1Cc1[nH]c3ccccc3c1C2` (stereo not given), the activation is -1.07% (inactive).
On to `Cc1sc2nc(SCC(=O)c3ccc(O)c(O)c3)n(Cc3ccco3)c(=O)c2c1C`, for which the activation is -1.42% (inactive).
`O=C(O)c1cccc(S(=O)(=O)N2CC=C(c3ccccc3)CC2)c1`: the activation was -1.29% (inactive).
For `c1cnc(N2CCN(c3ccc4ccccc4n3)CC2)nc1`, the activation is 1.77% (active).
With `COC(=O)c1cc(S(=O)(=O)N2CCN(c3ccccc3C)CC2)cn1C`, the activation was -1.46% (inactive).
Consider `CC(=O)Nc1ccc(S(=O)(=O)Nc2nccc(/C=C/c3ccccc3F)n2)cc1`, for which the activation was -0.24% (inactive).
For `CN(C)CCNC(=O)c1ccc(Cl)c2cc3ccccc3nc12`, the activation is 2.74% (active).
The figure for `Cc1cccc(NC(=O)c2cccc(C(=O)Nc3cccc(C)c3C)n2)c1C` is -0.53% (inactive).
For `Cc1cc(N)n2nc(-c3ccc(C(C)(C)C)cc3)cc2n1`, the activation is 2.97% (active).
As for `Cc1ccc(Cn2cc(CN3[C@@H](C)COc4cc(Br)ccc4S3(=O)=O)nn2)cc1`, the activation was -1.02% (inactive).
In the case of `COc1cccc(CNC(=O)CNS(=O)(=O)c2ccc3nc(C)sc3c2)c1OC`, the activation is -1.81% (inactive).
Turning to `CCC(C)(C)NC(=O)CN(C(=O)CCC(=O)Nc1nccs1)c1ccc2c(c1)OCO2`, the activation was 1.27% (active).
Regarding `COc1ccccc1C(=O)N/C(=C/c1ccco1)C(=O)Nc1ccc(C(=O)O)cc1`, the activation was 1.14% (active).
